Assay outcomes: PubChem BioAssay, National Center for Advancing Translational Sciences (NCATS)
In the library only some 14% were active in any assay of this set; here they are far more common.
HADH2 inh – blocks human hydroxyacyl-CoA dehydrogenase type II; recombinant HADH2, NADH fluorescence, beta-hydroxybutyryl-CoA; Potency, µM (top dose mostly 57.1 µM), hits mostly inhibitors; 73,000 compounds, 3.4% hits; AID 886; note: nearly all actives have a fitted effect of over 60% in size
Target sequence (Q99714 whole entry, looked up, one chain of several): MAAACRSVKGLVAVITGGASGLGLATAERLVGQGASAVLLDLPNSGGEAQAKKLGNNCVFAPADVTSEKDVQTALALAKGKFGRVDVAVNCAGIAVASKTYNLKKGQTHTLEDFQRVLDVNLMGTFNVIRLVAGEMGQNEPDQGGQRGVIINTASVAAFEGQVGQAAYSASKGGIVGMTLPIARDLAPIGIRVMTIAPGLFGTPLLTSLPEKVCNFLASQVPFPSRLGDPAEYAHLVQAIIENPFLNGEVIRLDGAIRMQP
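Buffer 100 mM Tris-HCl pH 9.0/0.01% Tween-20; HADH2 20 nM; NAD+ 1 mM; beta-hydroxybutyryl-CoA 90 uM (all final). 15 min cpd preincubation, RT.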
HSD17B inhib – HSD17B dehydrogenase inhibition; Q99714; recombinant HSD17B10, NADH fluorescence kinetic; Potency, µM (titrated, usually from 57.1 µM), most hits filed as inhibitors; 75,000 compounds, 7.6% hits;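 note: the protocol describes HADH2 (HSD17B10) and not the HSD17B4 of the title; nearly all actives have a fitted effect of over 70% in size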
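Activity followed as NADH fluorescence increase (ex 360, em 450 nm) every 30 seconds for 4 min, using final 90 uM beta-hydroxybutyryl CoA and 1 mM NAD+. Recombinant His-tagged enzyme, 20 nM, pH 9.0 Tris buffer, 15 min compound preincubation.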
A350 fluor – compounds fluorescent in Alexa 350 spectral region; Compound autofluorescence, 340/450 nm, Alexa 350 dye-equivalents; hits give high values; max dye-equivalent concentration, M; 59,000 compounds, 11% hits; AID 590; in the data active = max dye-equivalent concentration above about 10 nM; inconclusive = mostly about 1.1 nM to 9.6 nM
CRE Fsk mod – modulators of forskolin-stimulated CRE signaling in CHO cells. CHO CRE-bla reporter (cAMP response element driving beta-lactamase), forskolin EC10, beta-lactamase ratio. Potency, µM (titrated, usually from 38.2 µM), actives largely listed as activators. 71,000 compounds, 2.5% hits; active = well fitted activation curve with a large enough effect in the signal ratio, with a control signal flat, not every such curve was filed as active; inconclusive = small, poorly fitted or top-dose-only effect, or effect the other way, or a change in a side signal; the % refers to the signal ratio
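Reporter-gene assay: CHO cells with beta-lactamase behind cAMP responsive elements, co-treated with compound and EC10 NKH 477 for 3 hours at 37 degrees Celsius. Activity came from the 460/530 nm CCF4 emission ratio.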
AID923 – qHTS Assay for Allosteric/Competitive Inhibitors of Caspase-1: Spectroscopic Profiling in AFC Spectral Region; 75,000 compounds, 1.1% hits; compound fluorescence, AFC spectral region (405/520 nm); Potency, µM (highest dose often 57.5 µM), hits mostly activators
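Titrations up to 57 uM read every 20 sec for 3 min (405/520 nm) with 50 nM caspase 1 and 5 uM Ac-WEHD-AFC, pH 7.5 HEPES buffer. Fluorescence-vs-time intercept gave baseline, scaled against on-plate AFC standard.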
4MU fluor – compounds fluorescent in 4-MU spectral region; 59,000 compounds, 11% hits; max dye-equivalent concentration, M; compound autofluorescence, 340/450 nm, 4-MU equivalents; hits give high values; AID 589; in the data active = max dye-equivalent concentration above about 10 nM; inconclusive = mostly about 1.1 nM to 9.6 nM
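Intrinsic fluorescence at 340/450 nm (ex/em) was read after 15 min at room temperature in pH 8.0, 100 mM Tris. Each compound concentration expressed as 4-MU-equivalent concentration from a six-point 4-MU standard series on each plate.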
Each line names hits and unclear results; the compound was inactive in the other large screens. Unless noted, calls come from the whole dose curve; as a rule, active = well fitted curve in the direction sought with a large enough effect; inconclusive = small, poorly fitted or top-dose-only effect, or another doubt; inactive = no such curve, though single readings can be large; an effect the other way counts as inactive or inconclusive.

COC(=O)C1=C(C)N(Cc2ccccc2)C2=C(C(C)=O)C[C@@](O)(C(=O)OC)C(=O)N2C1c1ccccc1 (some centres not stated)	none (no result: A350 fluor, CRE Fsk mod, 4MU fluor)
N#Cc1ccccc1-c1cncnc1NCc1cccnc1	CRE Fsk mod inconclusive
Fc1ccc(-c2nnc3ccc(N4CCCC4)nn23)cc1	HSD17B inhib 25.1µM (no result: A350 fluor, 4MU fluor)
COc1ccc(NC(=O)NCc2cccnc2)cc1OC	none
Cc1nc(Nc2ccncc2)c2oc3ccccc3c2n1	HADH2 inh inconclusive, HSD17B inhib 32µM
CCO[Si](CCCN)(OCC)OCC	none (no result: A350 fluor, 4MU fluor)
CCCCCCC#CC1C=CC(OC(=O)OCC)C(COC(=O)OCC)O1 (configuration not stated)	none (no result: A350 fluor, CRE Fsk mod, 4MU fluor)
CCc1cc(=O)oc2cc(C)c3c(C)coc3c12	HSD17B inhib 6.31µM, A350 fluor 3.79e-08M, CRE Fsk mod inconclusive, 4MU fluor 3.2e-08M
N=c1c2c(-c3ccccc3)c(-c3ccccc3)oc2ncn1CCCN1CCOCC1	A350 fluor 1.7e-08M, CRE Fsk mod inconclusive, 4MU fluor 1.6e-08M
C=CC[C@@H]1C=C[C@H](Oc2ccc(C)cc2)[C@H](COC(=O)NCc2cccc3ccccc23)O1	none (no result: A350 fluor, CRE Fsk mod, 4MU fluor)
CN[C@@H](CC(C)C)C(=O)N[C@@H]1C(=O)N[C@H](CC(N)=O)C(=O)N[C@H]2C(=O)N[C@H]3C(=O)N[C@H](C(=O)N[C@H](C(=O)O)c4cc(O)cc(O)c4-c4cc3ccc4O)[C@H](O)c3ccc(c(Cl)c3)Oc3cc2cc(c3O[C@@H]2O[C@@H](CO)[C@@H](O)[C@@H](O)[C@H]2O[C@H]2C[C@](C)(N)[C@H](O)[C@H](C)O2)Oc2ccc(cc2Cl)[C@@H]1O	none
N=C(N)SCCc1ccc(CCSC(=N)N)cc1	none
CCOC(=O)N/N=C1/C[C@@H](O)[C@@H](O)[C@@H]2[C@@H]3C(=O)N(Cc4ccc5c(c4)OCO5)C(=O)[C@H]3CC[C@@H]12	none (no result: A350 fluor, CRE Fsk mod, 4MU fluor)
Cc1cccc(C)c1NC(=O)C1(N(Cc2ccco2)C(=O)c2ccccn2)CCCC1	A350 fluor 1.2e-08M, 4MU fluor inconclusive
CCc1nc(Nc2ccncc2)c2oc3ccccc3c2n1	HADH2 inh inconclusive, HSD17B inhib 25µM, A350 fluor inconclusive, CRE Fsk mod inconclusive, 4MU fluor inconclusive
COC(=O)c1ccc(C(NC(=O)OCc2ccccc2)/C(F)=C/[C@@H](C)C(=O)NCCN2CCOCC2)cc1 (some centres not stated)	none (no result: A350 fluor, 4MU fluor)
N#Cc1ccccc1-c1ccc2ncnc(NCc3cccs3)c2c1	HADH2 inh inconclusive, HSD17B inhib 25µM, CRE Fsk mod inconclusive
Cc1cc(NC(=O)CCC(=O)N(c2ccc(F)cc2)C(C(=O)NC2CCCC2)c2ccncc2)no1 (configuration not stated)	A350 fluor inconclusive
Cc1ccc2nc(NC(=O)c3cccs3)sc2c1	HSD17B inhib inconclusive, A350 fluor 2.3e-08M, 4MU fluor 1.8e-08M
O=C(Nc1nc(-c2cc(Cl)sc2Cl)cs1)c1cccs1	HSD17B inhib inconclusive, A350 fluor 2.6e-08M, CRE Fsk mod inconclusive, 4MU fluor 2.2e-08M
CCc1nc(NCc2ccccn2)c2oc3ccccc3c2n1	A350 fluor inconclusive, CRE Fsk mod inconclusive
c1ccc2c(c1)[nH]c1c(NCC3CCCO3)ncnc12 (configuration not stated)	HSD17B inhib 32µM, A350 fluor inconclusive, 4MU fluor inconclusive
COC(=O)c1[nH]c2ccc(Br)cc2c1NC(=O)CN1CCN(C2CCCCC2)CC1	CRE Fsk mod inconclusive
Cc1nc(/N=C(\N)Nc2ccccc2)nc2ccccc12	A350 fluor 2e-07M, 4MU fluor 1.8e-07M (no result: HADH2 inh, HSD17B inhib, CRE Fsk mod, AID923)
COc1ccc(NC(=O)N2CCC3(CC2)CCN(S(C)(=O)=O)CC3)cc1	none
O=C(CSc1ccc2nnc(-c3ccc(F)cc3)n2n1)N1CCCCC1	HADH2 inh inconclusive, A350 fluor inconclusive, 4MU fluor inconclusive
c1ccc(CCc2cccnc2)nc1	none
O=C(O)Cn1nc(-c2ccccc2)c2ccccc21	HADH2 inh inconclusive, HSD17B inhib inconclusive (no result: A350 fluor, 4MU fluor)
CCC(CC)C(=O)Nc1nnc(-c2cccs2)s1	HADH2 inh 25µM, HSD17B inhib 3.2µM, A350 fluor 2.2e-08M, 4MU fluor 2.3e-08M
CCOC(=O)C(C)Sc1ccc2nnc(-c3ccc(F)cc3)n2n1 (configuration not stated)	HADH2 inh inconclusive, HSD17B inhib 31.6µM, A350 fluor 1.12e-08M, 4MU fluor inconclusive
CO/N=C(/C)CCC(=O)OC[C@@H]1O[C@H](C#Cc2ccccc2)C=C[C@@H]1Oc1ccc(C)cc1	none (no result: A350 fluor, CRE Fsk mod, 4MU fluor)
O=C1C=CC(=O)c2c(O)c(Cl)c(Cl)c(O)c21	HSD17B inhib 3.2µM (no result: HADH2 inh, A350 fluor, CRE Fsk mod, 4MU fluor)
